The source of these data is PubChem BioAssay AID485346 (Sanford-Burnham Center for Chemical Genomics, 2010).

The campaign covered roughly 330,000 compounds. About 10,000 (3%) were called active. The sample holds actives, similar compounds and a random draw of the others, so the mix is not that of the screen.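 Rule for the calls: active = inhibition of at least 50% at 8 µM in the primary screen; inactive = the rest.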

For this test, the target named is Protein Mdm4 (Homo sapiens) + E3 ubiquitin-protein ligase Mdm2 (Homo sapiens) (UniProt O15151+Q00987). The test is described as follows: disruptors of Mdm2/MdmX RING complex – cell-based, luminescence, split luciferase, SaOS-2, uHTS, primary screen (AID 485346). Particulars: SaOS-2 split-luciferase Mdm2/MdmX complementation, at 8 µM, hits give high values.
Chain of Protein Mdm4 (Homo sapiens) + E3 ubiquitin-protein ligase Mdm2 (Homo sapiens) (O15151 whole entry, looked up): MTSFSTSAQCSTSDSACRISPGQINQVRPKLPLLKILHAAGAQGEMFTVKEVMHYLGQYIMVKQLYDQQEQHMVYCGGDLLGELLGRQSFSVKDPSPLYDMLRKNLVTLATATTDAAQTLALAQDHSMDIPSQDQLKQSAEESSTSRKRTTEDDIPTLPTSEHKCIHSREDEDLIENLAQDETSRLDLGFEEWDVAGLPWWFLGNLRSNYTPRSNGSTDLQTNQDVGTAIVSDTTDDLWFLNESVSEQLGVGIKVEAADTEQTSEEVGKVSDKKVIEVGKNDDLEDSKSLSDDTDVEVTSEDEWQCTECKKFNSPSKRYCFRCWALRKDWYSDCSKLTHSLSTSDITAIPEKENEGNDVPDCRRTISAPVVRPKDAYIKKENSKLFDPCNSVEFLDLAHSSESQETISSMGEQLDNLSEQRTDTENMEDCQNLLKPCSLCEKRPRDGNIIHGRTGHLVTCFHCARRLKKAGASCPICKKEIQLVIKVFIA
Chain of Protein Mdm4 (Homo sapiens) + E3 ubiquitin-protein ligase Mdm2 (Homo sapiens) (Q00987 whole entry, looked up): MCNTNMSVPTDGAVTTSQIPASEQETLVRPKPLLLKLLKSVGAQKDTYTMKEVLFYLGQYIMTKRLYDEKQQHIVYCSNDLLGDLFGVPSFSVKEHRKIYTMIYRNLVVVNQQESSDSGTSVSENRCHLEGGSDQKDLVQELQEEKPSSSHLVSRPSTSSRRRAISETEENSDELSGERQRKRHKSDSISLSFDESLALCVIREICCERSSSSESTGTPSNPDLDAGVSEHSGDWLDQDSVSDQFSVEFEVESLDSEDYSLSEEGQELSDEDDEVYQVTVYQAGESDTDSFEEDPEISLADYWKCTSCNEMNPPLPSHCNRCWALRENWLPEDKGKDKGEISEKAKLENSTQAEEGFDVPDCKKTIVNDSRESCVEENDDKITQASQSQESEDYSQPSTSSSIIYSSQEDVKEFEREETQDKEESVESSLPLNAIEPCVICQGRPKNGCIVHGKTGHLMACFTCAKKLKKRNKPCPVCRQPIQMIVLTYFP
Take `COc1cccc(/C=C(/CC(=O)Nc2ccc(N3CCOCC3)cc2)c2nc3ccccc3s2)c1`: the inhibition is 18.2% (inactive).
The value for `CCOCCCNC(=S)N1CCC(NC(=O)C2CCCCC2)CC1` was 15.2% (inactive).
The result for `COc1ccc(CNC(=O)c2ccc3oc(C(C)C)nc3c2)cc1` reads -34.8% (inactive); that for `Cc1nc(/N=C(\N)NC(=O)NC2CCCCC2)nc2ccccc12`, 53% (active).
For `NC(=O)CSc1nnc(NC(=O)c2ccc3ccccc3c2)s1`, the inhibition was -8.44% (inactive).
The result for `Cc1noc(C)c1S(=O)(=O)Nc1ccc(C(=O)N2CCN(c3ccc(F)cc3)CC2)cc1` reads 16.2% (inactive); that for `Cc1cc(N/N=C\c2ccc(Br)cc2)nc(-n2nc(C)cc2C)n1`, 35.8% (inactive); that for `Cc1nn(-c2ccccc2)c2sc(C(=O)N(Cc3ccco3)C(C)C(=O)NC(C)(C)C)cc12` (stereo not drawn), 50.9% (active).
For the molecule `COc1ccc(OC)c(NC(=O)c2ccc3c(c2)CCN3S(C)(=O)=O)c1`, the inhibition was 15.2% (inactive).
The result for `COc1ccc(Br)cc1C(=O)Nc1cccc(C)c1C` reads -15.3% (inactive); that for `C=CCN(CC=C)C(=O)CN1C(=O)c2ccccc2C1=O`, 11.2% (inactive).
`CCN(CCCNC(=O)CSc1cc(=O)n(C)c2cc(Cl)ccc12)Cc1ccccc1`: the inhibition was 54.7% (active).
The result for `CCSc1nnc(NC(=O)c2ccc(C)cc2)s1` reads -64.2% (inactive); that for `COC(=O)CSc1nc2ccccc2c(=O)n1Cc1ccccc1`, 1.48% (inactive); that for `Cc1cc(S(=O)(=O)N2CCOCC2)ccc1OCC(=O)N1CCOCC1`, -24.7% (inactive).
As for `Cc1c(Br)c([N+](=O)[O-])nn1C(C)C(=O)Nc1nccs1` (stereo not drawn), the inhibition is 9.97% (inactive).
The result for `COc1cc(/C=N/NC(=O)c2ccoc2C)ccc1OCCN1CCCCC1` reads 7.93% (inactive); that for `CN(C)CCn1c(=S)[nH]c2ccc(Cl)cc2c1=O`, 8.17% (inactive); that for `Cc1ccc(N=C2NC(=O)/C(=C/C=C/c3ccco3)S2)cc1C`, 7.92% (inactive).
The value for `COc1ccccc1-n1nnnc1S(=O)(=O)Cc1ccc(Cl)cc1` was 99.3% (active); that for `C=CCn1c(SCC(=O)NC)nnc1C12CC3CC(CC(C3)C1)C2` was 10.2% (inactive); that for `CC(C)(C)OC(=O)C1=C(CO)CS[C@@H]2[C@H](NC(=O)Cc3ccccc3)C(=O)N12` was 1.66% (inactive).
As to `COc1ccc(N(CC(=O)NC2CCCCCCC2)S(=O)(=O)c2c(C)nn(C)c2C)cc1`, the inhibition is -2% (inactive).
Consider `CC(Oc1ccccc1)C(=O)NN1Cc2ccccc2C1=N` (stereo not drawn), for which the inhibition is 16.1% (inactive).
The value for `Cc1csc2ncc(C(=O)N(Cc3ccccc3)c3ccccn3)c(=O)n12` was 0.705% (inactive).
The result for `CCCNc1c(N)c(=O)c1=O` reads 12.6% (inactive).
The result for `Cc1oc2c(c1C(=O)N1CCOCC1)C(=O)c1ccccc1C2=O` reads 53.6% (active); that for `COC(=O)C1=C(N)Oc2cc(C)[nH]c(=O)c2C1c1ccc(Cl)cc1` (stereo not drawn), -16.2% (inactive); that for `Cc1ccc(N2C(=O)CC(Sc3ncn[nH]3)C2=O)cc1` (stereo not drawn), 7.7% (inactive).
For `O=C1NC(Nc2nc3ccccc3s2)(C(F)(F)F)C(=O)N1C1CCCCC1` (stereo not drawn), the inhibition was 66.2% (active).
The value for `C[C@]12c3[nH]c4ccc(Cl)cc4c3CCN1C(=O)[C@@H](CC(=O)NCCCn1ccnc1)C[C@@H]2C(=O)N1CCOCC1` was 4.12% (inactive); that for `CC1=NN(c2cccc(Cl)c2)C(=O)C12CC(C)=C(C)CS2` (stereo not drawn) was 6.51% (inactive); that for `COc1ccccc1N1CCN(C(=O)c2cc(=O)c3cc(C)ccc3o2)CC1` was 40.1% (inactive).
The value for `CCOC(=O)C1=C(C)c2ccccc2OC1(C)C(=O)OCC` (stereo not drawn) was 11.2% (inactive); that for `CC(C)(C)OC(=O)NCCCCCC(=O)N/N=C/c1coc2ccccc2c1=O` was 19.7% (inactive).
For the molecule `OC(COc1ccc(Br)cc1)CN1CCCC1` (stereo not drawn), the inhibition was 2.28% (inactive).
The value for `Cc1cc([N+](=O)[O-])nn1CCCC(=O)Nc1cccnc1Cl` was 21.4% (inactive); that for `COc1ccc(Cl)cc1NC(=O)CN(C)Cc1ccc(OC)c(OC)c1` was 29.4% (inactive); that for `CCCC(=O)Nc1nc2ccc(NC(=O)c3cccnc3)cc2s1` was 56.4% (active).
With `Cc1cc(NC(=O)COC(=O)/C=C/c2ccc(C)o2)no1`, the inhibition is 8.11% (inactive).
For the molecule `NS(=O)(=O)c1ccc(N=Nc2c(O)[nH]c3ccc(Br)cc23)cc1`, the inhibition is 53.6% (active).
The result for `COc1ccc(/C=N/NC(=O)c2cc(-c3cccc(C)c3)nc3ccccc23)cc1O` reads 34.6% (inactive).
The result for `COc1ccccc1N(C)S(=O)(=O)c1ccc(Cl)c(C(=O)N2CCC(C(N)=O)CC2)c1` reads -6.16% (inactive); that for `CCOC(=O)N1CCN(C(=O)c2ccc(S(=O)(=O)Nc3cccc(C(F)(F)F)c3)cc2)CC1`, 5.75% (inactive); that for `CCC1CCCCN1CCCNC(=O)c1cc2c(Cl)nc3ccccc3c2s1` (stereo not drawn), 58.7% (active).
The value for `Cc1cc(C)nc(SCC(=O)N(C)C)n1` was -9.55% (inactive); that for `S=C(NCc1cccnc1)Nc1ccc(Cl)cc1Cl` was 4.36% (inactive); that for `CCc1nc(C)cn1S(=O)(=O)c1cc(OC)c(C)cc1C` was 8.72% (inactive).
Take `O=C(N[C@H]1C/C=C\C(c2cccc(F)c2)N(Cc2ccccc2)C(=O)C1)OCC1c2ccccc2-c2ccccc21` (stereo partly drawn): the inhibition is 2.78% (inactive).
The value for `CCOc1cc(/C=C/c2nc3ccccc3c(=O)[nH]2)cc(Br)c1OC` was 69.3% (active); that for `OC(CNCc1ccc2c(c1)OCO2)COc1ccccc1` (stereo not drawn) was -15.2% (inactive).
On to `COc1ccc(C/C(C)=N/NC(=O)c2ccncc2)cc1`, for which the inhibition was -14.9% (inactive).
The value for `C/C(CC(=O)Nc1ccc(N(C)C)cc1)=N\NC(=O)c1ccccc1F` was 11.6% (inactive); that for `CCCn1c(O)c(CN2CCCC(C)C2)c(C)c(C#N)c1=O` (stereo not drawn) was -48.3% (inactive); that for `COc1ccc(CCNc2ncnc3nc[nH]c23)cc1OC` was 18.1% (inactive).
The result for `Cc1n[nH]c(=O)nc1N/N=C/c1cccs1` reads -4.56% (inactive); that for `CCn1cc(CN2CCC(C(=O)Nc3cccc(-c4cccc(Cl)c4)c3)CC2)cn1`, 73% (active); that for `CC(=O)NCC(=O)N1CCC(n2nccc2NC(=O)CCCc2ccccc2)CC1`, -4.94% (inactive).
Consider `Fc1ccc(-c2ccc(CNCc3ccccn3)o2)cc1Cl`, for which the inhibition is 1.76% (inactive).
As to `Cc1ccc2sc(N(CCN(C)C)C(=O)/C=C/c3cccs3)nc2c1C`, the inhibition was 52.3% (active).
Take `CCOc1ccc(C(C)C)cc1S(=O)(=O)n1nc(C)cc1C`: the inhibition was 13.1% (inactive).
The value for `COc1cccc(-c2sc3ccc(OC)cc3c2-c2ccc(OCCN3CCCCC3)cc2)c1` was 96.8% (active); that for `COc1ccc(S(=O)(=O)N2CCOCC2)c(C)c1C` was 4.93% (inactive).
In the case of `Cc1cc(C)nc(NC(=O)c2cccc([N+](=O)[O-])c2)c1`, the inhibition was 1.76% (inactive).
On to `COC(=O)N(NC(=O)C(O)(C(C)C)C(C)C)c1ccccc1`, for which the inhibition is -17.3% (inactive).
In the case of `O=C(Nc1ccccc1Cl)/C(Cl)=C(\Cl)S(=O)c1ccccc1` (stereo not drawn), the inhibition was 93.6% (active).
The result for `Cn1nc(C(=O)OCC(=O)N(Cc2ccccc2)C(C)(C)C)c2ccccc2c1=O` reads 14.1% (inactive); that for `Cc1cc(=O)cc(C)n1-c1ccc(Cl)c(Cl)c1`, 15.1% (inactive).
The result for `COc1ccccc1/C=N/Nc1nc(C)c(C(C)=O)s1` reads -49.5% (inactive); that for `O=C(CNC(=O)Cc1ccccc1)N=Nc1c(O)[nH]c2ccc(Br)cc12`, 37.6% (inactive).
The value for `CCn1nc(C)c(CN2CCN(Cc3ccc(OC)c(C)c3C)C(CCO)C2)c1C` (stereo not drawn) was 10.8% (inactive); that for `COc1ccc(CC(=O)Nc2ccc(-c3nnc(-c4ccc(C)cc4)o3)cc2)cc1` was 99.8% (active).
With `Clc1ccc2c(c1)C1=C(C(c3ccncc3)O2)C(c2ccc(Br)cc2)n2ncnc2N1` (stereo not drawn), the inhibition was 70.4% (active).
The result for `COc1ccc(Br)cc1C(=O)NC(=S)Nc1cc(-c2nc3ccccc3[nH]2)ccc1C` reads 81.4% (active); that for `Cn1ccsc1=NC(=O)c1cc(S(=O)(=O)N2CCOCC2)ccc1Cl`, 28% (inactive); that for `COc1ccc(/C=C2\SC(=S)N(CCC(=O)Nc3cccc(C(=O)O)c3)C2=O)cc1OC`, 0.635% (inactive).
Take `COc1ccc(N2CCN(CCNC(=O)Nc3cc(Cl)ccc3Cl)CC2)cc1`: the inhibition was 14.4% (inactive).
The result for `O=C(NC1Cc2ccccc2C1)c1cc(COc2cccc(C(F)(F)F)c2)on1` reads 26.2% (inactive); that for `Cc1ccc(N(CC(=O)NCC2CCCO2)C(=O)CNS(=O)(=O)c2ccc(Cl)cc2)cc1` (stereo not drawn), -1.2% (inactive); that for `CC[C@]1(C(=O)OC)[C@H]2C(=O)N(Cc3ccccc3)C(=O)[C@H]2[C@H]2CN=C(SCc3ccccc3)N21`, 70% (active).
With `O=C(NNC(=O)C1C2CCC(C2)C1C(=O)O)c1ccc(Cl)cc1` (stereo not drawn), the inhibition was -14% (inactive).
The value for `CSc1ncc(Cl)c(C(=O)Nc2cc(C)ccc2C)n1` was -15.6% (inactive); that for `N#Cc1cccc(NC(=O)C2CCCN(C(=O)c3ccc(Cl)cc3)C2)c1` (stereo not drawn) was 27.2% (inactive); that for `Cc1ccc(O)c(NC(=S)NC(=O)COc2ccc(Br)cc2)c1` was -6.04% (inactive).
On to `COc1cccc(OCCOc2cccc(/C=N/n3cnnc3)c2)c1`, for which the inhibition is -7.51% (inactive).
Consider `Brc1c(CSc2nncc3ccccc23)nc2ccccn12`, for which the inhibition is 21.7% (inactive).
The value for `Cc1ccc(Nc2nc(N)nc(CSc3nnc(C)s3)n2)cc1` was -6.62% (inactive); that for `COCc1c(C(=O)N/N=C(\C)c2ccncc2)nnn1-c1nonc1N` was -11.6% (inactive); that for `CCCCSc1nnc2c(n1)OC=Nc1ccccc1-2` was -25.2% (inactive).
The value for `CC(NC(=O)c1ccc(N2CCNCC2)c([N+](=O)[O-])c1)C12CC3CC(CC(C3)C1)C2` (stereo not drawn) was 101% (active).
The value for `Cc1ccc(NN=Nc2nc3c([nH]2)c(=O)n(C)c(=O)n3C)cc1` was -16.4% (inactive); that for `CCN(CC)S(=O)(=O)c1ccc2c3c(cccc13)C(=O)S2` was 39.8% (inactive).
As to `Cc1ccc2c(c1)N(CC(=O)N(Cc1ccccn1)Cc1ccco1)C(=O)C(C(C)C)O2` (stereo not drawn), the inhibition is 2.25% (inactive).

For orientation: inhibition means the drop in the measured response relative to a control, in per cent.
